The whole screen tested about 420,000 compounds, of which about 64,000 (15%) were called active. About 27% were inconclusive and are not listed. These entries were drawn from the full list. Values without a mark were called inactive. Calls follow the shape of the dose curve; as a rule, active = well fitted inhibition curve with a large enough effect; inconclusive = small, poorly fitted or top-dose-only effect; inactive = flat fitted curve, though single readings scatter.
% is scaled to controls: 0 for no effect and ±100 for the full control effect; potency is read from the fitted curve at half-maximal effect.

The assay can be described thus: qHTS for Inhibitors of human tyrosyl-DNA phosphodiesterase 1 (TDP1): qHTS in cells in absence of CPT. Also: nearly all actives have a fitted effect of over 55% in size. Particulars: DT40 Tdp1-/- hTDP1 cells, no CPT, ATP luminescence, 48 h; activity change, negative = growth inhibition: at 46.2 µM (top of the series). An outline of the steps:
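Growth kinetics read by CellTiter-Glo luminescence after ≥48 hr at 37 °C. Cells: DT40 Tdp1-/- stably carrying human TDP1, 400 per well, compound exposure in the absence of CPT (DMSO vehicle).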
(qHTS replaces the single test concentration by a dilution series.)
On to `CNc1cnc(-c2cc(OC)c(OC)c(OC)c2)cn1`, for which the “activity change, negative = growth inhibition” value is 10.9%.

For the compound `O=C(O)CSc1c2c(nc3cc(C(=O)Nc4cccc(C(F)(F)F)c4)ccc13)CCCC2`, the “activity change, negative = growth inhibition” value was -1.66%.

As to `Cc1ccc(S(=O)(=O)N2CCC(C(=O)N[C@@H](C)C(=O)NCc3ccco3)CC2)cc1`, the “activity change, negative = growth inhibition” value was -26.1%.

On to `CCOC(=O)C1(Cc2cccc(OC)c2)CCCN(C(=O)CCSC)C1` (stereo unspecified), for which the “activity change, negative = growth inhibition” value was -24.5%.

In the case of `Cc1ccc(Cl)cc1NC(=O)COC(=O)C1CCCCC1`, the “activity change, negative = growth inhibition” value was -4.84%.

Take `CC(C)C[C@H](NC(=O)N1CC(=O)Nc2ccccc21)C(=O)N[C@H](Cc1ccccc1)C(=O)O`: the “activity change, negative = growth inhibition” value was 6.12%.

As for `COC(=O)Cc1c(C)c2ccc(OCC(=O)NCc3ccc4c(c3)OCO4)cc2oc1=O`, the “activity change, negative = growth inhibition” value was -22.1%.

Turning to `O=C(Nc1ccccc1)OCc1cn(-c2ccc(Cl)cc2)nn1`, the “activity change, negative = growth inhibition” value was -27.2%.

For the compound `CCc1nc(-c2cc(S(=O)(=O)N3CCN(c4ccc(OC)cc4)CC3)ccc2OC)no1`, the Potency entry was “inactive”.

For `O=C(NCCc1ccc(Cl)cc1)C1CCCN1C(=O)NCc1ccccc1` (stereo unspecified), the “activity change, negative = growth inhibition” value is -2.47%.

`O=C(COc1ccc(Cl)cc1)N1CCN(c2cccc(C(F)(F)F)c2)CC1`: the Potency is 20.6 µM (active).

On to `Cc1nn(CC(=O)Nc2ccc(F)cc2)c(=O)c2ccccc12`, for which the “activity change, negative = growth inhibition” value was 1%.

`C#CCOCCOCCOCCNc1nc(N2CCN(C(=O)[C@H](Cc3ccc(O)cc3)n3cc(C(N)CC(C)C)nn3)CC2)nc(N2CCN(C(=O)[C@H](CCC(=O)O)n3cc(C(N)[C@H](C)CC)nn3)CC2)n1` (stereo partly specified): the “activity change, negative = growth inhibition” value is -3.33%.

Turning to `COC(=O)c1cccc(NC(=O)CN2CCC(NC(=O)c3cc(OC)c(OC)c(OC)c3)CC2)c1`, the Potency is 16.4 µM (active).

In the case of `CC/S(CC1CC1(Cl)Cl)=N\S(=O)(=O)c1ccc(C)cc1` (stereo unspecified), the “activity change, negative = growth inhibition” value was -13.4%.

Regarding `CCc1ccccc1NC(=S)Nc1cc(OC)c(NC(=O)C(C)C)cc1OC`, the “activity change, negative = growth inhibition” value is -17.7%.

In the case of `Cc1sc2nc(-c3ccccc3F)oc(=O)c2c1C`, the “activity change, negative = growth inhibition” value was 1.12%.

On to `CCCS(=O)(=O)N1CCC(n2c(C(F)(F)F)nc3cccnc32)CC1`, for which the Potency is 5.17 µM (active).

For the compound `CCCCN1CC(c2nc3ccccc3n2CCCCOc2ccc(C)cc2C)CC1=O` (stereo unspecified), the Potency is 5.8 µM (active).

`CCn1c(SCC(=O)Nc2cc(C)ccc2C)nnc1-c1cnccn1`: the “activity change, negative = growth inhibition” value is -12%.

Take `N#CCCN(C(=O)COC(=O)C1CCN(c2ccc(C(F)(F)F)cn2)CC1)c1ccc(F)cc1`: the “activity change, negative = growth inhibition” value was -13.5%.

`Cc1noc(C)c1-c1nc(CSc2ccc(Cl)cc2)no1`: the “activity change, negative = growth inhibition” value was -21.8%.

As to `O=C1/C(=C\c2ccc([N+](=O)[O-])cc2)CS(=O)(=O)C/C1=C/c1ccc([N+](=O)[O-])cc1`, the Potency was 0.0231 µM (active).

`Cc1cc(C)n(CCC(=O)N2CCN(S(=O)(=O)c3ccc(C)c(C)c3)CC2)n1`: the “activity change, negative = growth inhibition” value was 10.6%.

Consider `Clc1ccccc1CSc1nnc(-c2ccco2)c(-c2ccco2)n1`, for which the “activity change, negative = growth inhibition” value was -20.7%.

As to `Cc1cc(C)c(C)c(S(=O)(=O)Nc2cccnc2)c1C`, the “activity change, negative = growth inhibition” value is -12.7%.

As for `CCC(=O)c1cn(CCOc2ccccc2OC)c2ccccc12`, the Potency was 23.1 µM (active).

`O=C(NNC(=S)NC1CC2CCC1C2)c1ccc(Cl)cc1` (stereo unspecified): the Potency was 23.1 µM (active).

As for `Cc1ccc(C)c(C(C)NC(=O)C2CCCO2)c1` (stereo unspecified), the “activity change, negative = growth inhibition” value is -28.7%.

With `C[C@H](NC(=O)C1CCN(S(=O)(=O)c2ccccc2)CC1)C(=O)NCc1ccccc1`, the “activity change, negative = growth inhibition” value is 2.13%.

On to `Cc1cn(C)c(CC(=O)NCc2ccc(Cl)cc2)c1C(=O)O`, for which the “activity change, negative = growth inhibition” value is 10.2%.

On to `CCN1CCN(CC(=O)Nc2sc3c(c2C#N)CCC3)CC1`, for which the “activity change, negative = growth inhibition” value was 3.94%.

On to `Cc1ccc(N(C)C(=O)C2CCN(S(=O)(=O)c3ccc4c(c3)CCCN4C(=O)C3CCC3)CC2)cc1`, for which the Potency is 16.4 µM (active).

With `COCCn1c(SCc2nc3cc(OC)c(OC)cc3c(=O)[nH]2)nnc1-c1ccncc1`, the “activity change, negative = growth inhibition” value was -16.8%.

On to `COCc1[nH][nH]c(=O)c1C=Nc1ccc(F)cc1F`, for which the “activity change, negative = growth inhibition” value was 0.924%.

For `CO/N=C(\C(=O)N[C@@H]1C(=O)N2C(C(=O)O)=C(C[N+]3(C)CCCC3)CS[C@H]12)c1csc(N)n1`, the “activity change, negative = growth inhibition” value is -2.94%.

As for `Cc1cnc(C(=O)N2CCCC(N3CCN(c4ccccc4F)CC3)C2)cn1` (stereo unspecified), the “activity change, negative = growth inhibition” value was -24.2%.

On to `COc1ccccc1CNC(=O)C1CCN(c2nc3ccccc3o2)CC1`, for which the “activity change, negative = growth inhibition” value was -11%.

Take `O=C(CCS(=O)(=O)Cc1ccccc1)Nc1ccc2c(c1)OCCO2`: the “activity change, negative = growth inhibition” value was -0.997%.

Consider `COc1ccccc1NC(=O)CCSc1nnc(-c2ccc(O)cc2)o1`, for which the “activity change, negative = growth inhibition” value was -19.5%.

Turning to `Cc1cc(-c2ccc(C)c(S(=O)(=O)NCCCN(Cc3ccccc3)C(C)C)c2)on1`, the Potency was 13 µM (active).

Consider `CC(=O)c1cnc(-c2ccccc2)s1`, for which the “activity change, negative = growth inhibition” value is 6.21%.

For the compound `NS(=O)(=O)c1ccc(NC(=O)COC(=O)c2c3c(nc4ccccc24)/C(=C\c2ccc4c(c2)OCO4)CCC3)cc1`, the Potency was 13 µM (active).

As to `CC(C)c1nc(SCC(=O)NC(=O)NC(C)(C)C)n[nH]1`, the “activity change, negative = growth inhibition” value was -6.01%.

For `Cc1nc2ccccc2c(=O)n1NC(=O)c1ccccc1`, the “activity change, negative = growth inhibition” value was 8.1%.

As for `COc1ccc(NC(=O)N(C)C[C@H]2Oc3ccc(NC(=O)C4CC4)cc3C(=O)N([C@H](C)CO)C[C@@H]2C)cc1`, the “activity change, negative = growth inhibition” value was 6.81%.

On to `Cc1nc(SCC(=O)Nc2cc(C)on2)c2c3c(sc2n1)CCCC3`, for which the “activity change, negative = growth inhibition” value is -22.6%.

In the case of `CCC(C(=O)Nc1cccc(-c2nc3cccnc3s2)c1C)c1ccccc1` (stereo unspecified), the Potency was 20.6 µM (active).

In the case of `O=C(Nc1nnc(SCc2ccccc2Cl)s1)c1cccc([N+](=O)[O-])c1`, the “activity change, negative = growth inhibition” value is -24.4%.

As to `Cc1ccc2nc(COc3cccc(NC(=O)c4ccccc4Cl)c3)cc(=O)n2c1`, the “activity change, negative = growth inhibition” value is -18.2%.

As to `Brc1cccc(-c2nnn3c2nc(NC2CCCCC2)c2ccccc23)c1`, the “activity change, negative = growth inhibition” value is -26.7%.
